In PubChem BioAssay (EPA / NIEHS):
Results filed as inconclusive are left out. The source made the active and inactive calls. Rule for the calls: active = hit-call score of the fitted dose curve at least 0.9, where 1 is the maximum; inconclusive = response in the unintended direction; inactive = score below 0.9.

test: ATG_M_19_TRANS: Attagene TRANS-FACTORIAL HepG2 Assay for M19 Transcription Factor (Internal Marker) (AID 2282974); conditions: HepG2 Attagene TRANS-FACTORIAL M19 internal marker reporter
Protocol: ATG_TRANS is a cell-based, multiplexed-readout assay that uses HepG2, a human liver cell line, with measurements taken at 24 hours after chemical dosing in a 24-well plate.ATG_M_19_TRANS is one of 30 assay component(s) measured or calculated from the ATG_TRANS assay. It is designed to make measurements of mRNA induction, a form of inducible reporter, as detected with fluorescence intensity signals by Reverse transcription polymerase chain reaction (RT-PCR) and Capillary electrophoresis technology.Data from the assay component ATG_M_19_TRANS was analyzed into 1 assay endpoint. This assay endpoint, ATG_M_19_TRANS, was analyzed in the positive analysis fitting direction relative to DMSO as the negative control and baseline of activity. Using a type of inducible reporter, measures of mRNA for gain-of-signal activity can be used to understand the background control at the transcription factor-level as they relate to the gene . Furthermore, this assay endpoint can be referred to as a secondary readout, because this assay has produced multiple assay endpoints where this one serves a background control function. To generalize the intended target to other relatable targets, this assay endpoint is annotated to the background measurement intended target family, where the subfamily is internal marker.
Human liver HepG2 cells are transiently transfected with multiple reporter transcription units (MRTUs) in 6-well plates using FuGene 6 reagent (Roche; 3 ml FuGene/1 mg DNA). The MRTU constructs are regulated by a cis-regulating element (promoter). […] A major difference between the CIS and TRANS system is that in CIS activities of endogenous TFs are measured, whereas the TRANS assay evaluates changes in activities of exogenous, chimeric NR-Gal4 proteins. […] At the end of 24 hour incubation, total RNA was isolated using TriZol reagent (Invitrogen). The isolated RNA is then reverse-transcribed using oligo(dT) primer and Mo-MLV reverse transcriptase (Invitrogen) with DNAse I (Ambion) treatment for 30 min. The one-tenth of the produced cDNA was amplified by PCR using Taq DNA polymerase (Invitrogen) and two reporter sequence-specific primers. The PCR products were fluorescently labeled by primer extension with 6-arboxyfluorescein (6-FAM) 5'-labeled reporter sequence-specific primer (2 min at 95 C, 20 s at 68 C and 10 min at 72 C) and these products were digested with 5U of HpaI (New England Biolabs) for 2h at 37 C. The fragments were purified using Qiaquick PCR columns (Qiagen), analyzed on an ABI 3130xL genetic analyzer (Applied Biosystems) with peak positions identified by using a set of X-rhodamine (ROX)-labeled MapMarker1000 molecular weight standards (BioVentures). The raw capillary electrophoresis data was processed using Attagraph software (Attagene).

| SMILES | outcome |
| --- | --- |
| CCCCCCCCCCCC(C)=O | inactive |
| CCN1CN(CC)CN(CC)C1 | inactive |
| Oc1ccccc1Cc1ccccc1O | inactive |
| C=C(C)C(=O)OCC(O)COc1ccc(C(C)(C)c2ccc(OCC(O)COC(=O)C(=C)C)cc2)cc1 (stereo not given) | inactive |
| COc1cc(O)c(C(=O)c2ccccc2)cc1S(=O)(=O)O | inactive |
| CC(C)(O)Cc1ccccc1 | inactive |
| C=C(C)[C@@H]1CC=C(C)CC1 | inactive |
| CCCCCCCC(=O)OCC(COC(=O)CCCCCCC)OC(=O)CCCCCCC | inactive |
| CC/C=C\CCOC(=O)c1ccccc1O | inactive |
| C=CCOC(=O)c1ccc(C(=O)OCC=C)c(C(=O)OCC=C)c1 | inactive |
| COCC(=O)O | inactive |
| CCc1cccc(C)c1N | inactive |
| CC(C)c1ccc(O)c(C(C)C)c1 | inactive |
| COC(C=C(C)CCC=C(C)C)OC | inactive |
| O=C1CCCCC1C1CCCCC1 (stereo not given) | inactive |
| CCCCC/C=C\C/C=C\CCCCCCCC(=O)O | inactive |
| CC(CC=O)CC(C)(C)C (stereo not given) | inactive |
| Cc1cc(C)c(C=O)c(C)c1 | inactive |
| c1ccc2c(c1)[nH]c1ccccc12 | inactive |
| COc1ccc(-c2coc3cc(O)cc(O)c3c2=O)cc1 | inactive |

| SMILES | outcome |
| --- | --- |
| CC(C)=CCCC(C)=CC#N | inactive |
| O=C(Oc1ccccc1)c1ccccc1C(=O)Oc1ccccc1 | inactive |
| NC(=O)Nc1ccccc1 | inactive |
| Oc1ccc(-c2ccccc2)c(Cl)c1 | inactive |
| COC(=O)c1ccccc1C | inactive |
| CC(=O)C(C)C | inactive |
| C=C(C)C1CC=C(C)C(OC(C)=O)C1 (stereo not given) | inactive |
| C=C1C[C@H]2[C@@H]3C=C(C)C4=CC(=O)CC[C@]4(C)[C@H]3CC[C@]2(C)[C@@]1(OC(C)=O)C(C)=O | inactive |
| CCOC(=O)/C=C\C(=O)OCC | inactive |
| C=C(C)C(=O)OCCCCCCCCCCCC | inactive |
| COc1ccc(C(=O)c2ccccc2)c(O)c1 | inactive |
| COC(Cc1ccccc1)OC | inactive |
| CCN(CC)c1cccc(C)c1 | inactive |
| CCCCNS(=O)(=O)c1ccc(C)cc1 | inactive |
| C[Si]1(C)O[Si](C)(C)O[Si](C)(C)O[Si](C)(C)O[Si](C)(C)O1 | inactive |
| CCCCOCCOC(=O)COc1ccc(Cl)cc1Cl | inactive |
| CC(=O)OCc1ccccc1 | inactive |
| CC(C)(CO)COC(=O)C(C)(C)CO | inactive |
| O=C(OCc1ccccc1)c1ccc(O)cc1 | inactive |
| CC(=O)CCC1=C(C)CCCC1(C)C | inactive |
